PubChem BioAssay AID2551 (National Center for Advancing Translational Sciences (NCATS), 2010)
Among all 310,000 compounds or so, about 17,000 (5.5%) were called active. Entries that show only a call come without a potency. Inconclusive results (about 11%) are left out. Many of the other results were omitted from the sample, so actives are more common in it than they were. Unmarked numbers belong to inactive results. Calls come from the whole dose curve; as a rule, active = well fitted inhibition curve with a large enough effect; inconclusive = small, poorly fitted or top-dose-only effect, or effect the other way; inactive = no such curve, though single readings can be large or run the other way.

Molecular target: Nuclear receptor ROR-gamma (Mus musculus) (UniProt P51450)
Test: qHTS for inhibitors of ROR gamma transcriptional activity; note: nearly all actives have a fitted effect of over 60% in size
Settings: Drosophila S2 Gal4-RORgamma UAS-luciferase reporter, 20 h; series mostly up to 53.6 µM
How it was run: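 Luciferase reporter read in Schneider cells carrying Gal4-RORγ (mouse) and UAS-Photinus luciferase; cells given compound 1 h before 700 uM copper sulfate induction, then incubated 20 h at ambient temperature.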
Potency is the fitted concentration of half-maximal effect.

Chain of Nuclear receptor ROR-gamma (Mus musculus) (P51450 whole entry, looked up): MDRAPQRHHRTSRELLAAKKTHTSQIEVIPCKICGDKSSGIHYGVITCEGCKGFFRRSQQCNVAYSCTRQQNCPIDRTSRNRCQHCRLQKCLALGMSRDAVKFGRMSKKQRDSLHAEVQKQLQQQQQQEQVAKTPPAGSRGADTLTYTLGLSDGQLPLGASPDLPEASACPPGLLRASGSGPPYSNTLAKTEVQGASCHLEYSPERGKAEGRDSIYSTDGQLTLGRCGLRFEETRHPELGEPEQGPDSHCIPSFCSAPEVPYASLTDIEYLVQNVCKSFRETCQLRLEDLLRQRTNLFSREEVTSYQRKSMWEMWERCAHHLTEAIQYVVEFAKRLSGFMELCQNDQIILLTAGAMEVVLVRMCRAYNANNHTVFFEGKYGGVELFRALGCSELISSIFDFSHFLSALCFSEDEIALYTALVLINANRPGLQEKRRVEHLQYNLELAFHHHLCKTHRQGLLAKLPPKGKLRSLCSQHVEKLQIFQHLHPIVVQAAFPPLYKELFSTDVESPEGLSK

Row | SMILES | Potency | activity change, negative = inhibition
1 | CCOC(=O)c1cc2cc3ccccc3cc2oc1=O | inactive | 
2 | CCCCCCCCn1c2c(c(=N)c3c1CCC3)CCCC2 | 0.708 µM (active) | 
3 | Cc1cc(C)c2nc(N(CCN(C)C)C(=O)/C=C/c3cccs3)sc2c1 | inactive | 
4 | CCn1c(=S)sc2c(=O)n(CC(=O)Nc3ccc(OC)cc3)c(C)nc21 | inactive | 
5 | NC(=O)C1CC(=O)N(c2ccc(OCC(=O)NCc3ccccc3)cc2)C1 (stereo unspecified) | inactive | 
6 | CC(=O)Nc1ccc(NC(=O)CSc2nnnn2-c2ccccc2F)cc1 | inactive | 
7 | CC(C)c1ccc(C2C(C(=O)c3ccco3)=C(O)C(=O)N2CC2CCCO2)cc1 (stereo unspecified) | inactive | 
8 | Nc1[nH]c(=S)nc2nc(-c3ccccc3)c(-c3ccccc3)nc12 | 3.98 µM (active) | 
9 | S=C(NCc1cccnc1)Nc1ccc(Cl)cc1Cl | inactive | 
10 | COc1ccc(/C=C(\C#N)c2c[nH]c3ccccc23)cc1 | inactive | 
11 | COc1ccc(-n2ncc3c2CC(C)(C)CC3NC(=O)CCc2c(C)nn(C)c2C)cc1 (stereo unspecified) | inactive | 
12 | C=CCNC(=O)COc1coc(CN2CCN(Cc3ccccc3)CC2)cc1=O | inactive | 
13 | CCOC(=O)c1csc(CCNC(=O)c2oc3c(Cl)cc(C)cc3c2C)n1 | inactive | 
14 | O=C(Cc1ccc(Br)cc1)N1CCN(c2ccccn2)CC1 | inactive | 
15 | CCCCC(=O)Nc1cc(C)c2c(=O)oc3ccccc3c2n1 | inactive | 
16 | COC(c1ccccc1)(c1ccccc1)C(Oc1nc(C)cc(C)n1)C(=O)O (stereo unspecified) | inactive | 
17 | Cn1cc(C(=O)NCc2ccccc2F)cn1 | inactive | 
18 | COc1cccc(CNC(=O)c2n[nH]c3ccccc23)c1 | inactive | 
19 | C/C(=N\NC(=O)c1ccc2ccccc2c1)c1cccnc1 | inactive | 
20 | CC(=O)Nc1ccc(S(=O)(=O)N(C)c2nc3ccccc3nc2Cl)cc1 | inactive | 
21 | COc1cc(C2/C(=C(\O)c3ccc4c(c3)CC(C)O4)C(=O)C(=O)N2c2nnc(C)s2)cc(OC)c1OC (stereo unspecified) | inactive | 
22 | O=C(Cc1cccc2ccccc12)NCCC1=CCCCC1 |  | 11.1% [at 10 µM]
23 | CC(C)C(NC(=O)c1ccc(Cl)cc1)C(=O)O (stereo unspecified) | inactive | 
24 | COc1ccc(C(=O)N/N=c2\oc3ccccc3cc2C(N)=O)cc1 | inactive | 

Row | SMILES | Potency | activity change, negative = inhibition
25 | COc1ccc(CC(=O)Nc2ccccc2NC(=O)c2ccco2)cc1OC | inactive | 
26 | CCCc1nnc(NC(=O)c2cccs2)s1 | inactive | 
27 | Cc1cc(Cl)ccc1C(=O)C1CCCN(C(=O)c2nonc2C)C1 (stereo unspecified) | inactive | 
28 | CCC(C)c1ccc(NC(=S)NCc2ccccn2)cc1 (stereo unspecified) | 2.51 µM (active) | 
29 | COc1ccc(OCC(=O)Nc2ccc(NC(=O)c3ccco3)c(C)c2)cc1 | inactive | 
30 | COc1ccc(N=Nc2ccc(O)c(P(=O)(c3ccccc3)c3ccccc3)c2)cc1 | inactive | 
31 | CC(NC(=O)CNC(=O)Cc1cccc2ccccc12)c1ccc(S(N)(=O)=O)cc1 (stereo unspecified) | inactive | 
32 | CN(Cc1ccc2nsnc2c1)Cc1nc(Cc2cccc(F)c2)no1 | inactive | 
33 | O=C(O)C1CCCN1S(=O)(=O)c1ccc(Br)cc1 (stereo unspecified) | inactive | 
34 | C=CCOc1ccccc1NC(=O)CN1C(=O)CNC1=O | inactive | 
35 | CCOC(=O)c1sc(NC(=O)CCN2CCOCC2)c(C(=O)OCC)c1C | inactive | 
36 | N#CC1=C(N)C(C#N)(C#N)[C@H](c2ccsc2)[C@H]2COCC=C12 | 17.8 µM (active) | 
37 | NC(=O)c1cc2ccccc2o/c1=N/NC(=O)c1cccc(F)c1 | inactive | 
38 | NNC(=O)c1nnn(-c2nonc2N)c1CN1CCCC1 | inactive | 
39 | CCn1c(=O)cc(OCC(=O)NCCCN2CCN(c3cccc(Cl)c3)CC2)c2ccccc21 | inactive | 
40 | O=C(COCc1cc(-c2ccc3c(c2)OCO3)on1)N1CCN(c2cccc(Cl)c2)CC1 | inactive | 
41 | Cc1c(Cl)cccc1NC(=O)CCC(=O)N/N=C/c1ccco1 | inactive | 
42 | COc1ccccc1Cn1c(CO)nc2ccccc21 | inactive | 
43 | COc1ccc(/C=N/Nc2nc3ccccc3o2)cc1OC | inactive | 
44 | CC12CN(Cc3ccccc3)CC(C)(CN(Cc3ccccc3)C1)C2=NO | inactive | 
45 | O=C(NC1CCC(O)CC1)c1ccccc1OCc1ccc(F)cc1 (stereo unspecified) | inactive | 
46 | O=C(Nc1nc(-c2cccnc2)cs1)c1ccccc1F | inactive | 
47 | CCCN1CNC(=S)N(CCc2ccccc2)C1 | 3.98 µM (active) | 
48 | CC(C)CNS(=O)(=O)c1ccc(CCC(=O)NCc2ccc(Cl)cc2)cc1 | inactive | 

Row | SMILES | Potency | activity change, negative = inhibition
49 | CCC(C)NC(=O)c1nn(C)c(=O)c2ccccc12 (stereo unspecified) | inactive | 
50 | COc1ccccc1NC(=O)C1=C(C)NC(=O)NC1c1ccc(C)s1 (stereo unspecified) | inactive | 
51 | COc1ccccc1-c1nnc(SCC(=O)N2CC(C)CC(C)C2)o1 (stereo unspecified) | inactive | 
52 | O=C(O)c1ccccc1-c1ccccc1C(=O)Nc1ccccc1Br | inactive | 
53 | O=C(c1cc(-c2ccc(Cl)cc2)on1)N1CCN(c2ccccc2)CC1 | inactive | 
54 | CCOC(=O)c1[nH]cnc1C(=O)Nc1ccccc1C | 12.6 µM (active) | 
55 | Cc1onc(-c2ccccc2)c1C(=O)Nc1ccccc1C#N | inactive | 
56 | O=[N+]([O-])c1c(NCCO)cc(Sc2nc3ccccc3s2)c2nonc12 | 2.82 µM (active) | 
57 | C=CCSc1nc2c(c(=O)[nH]c(=O)n2C)n1Cc1ccccc1 | inactive | 
58 | COc1ccc(COC(=O)c2ccc(Cl)c(S(=O)(=O)N3CCOCC3)c2)cc1F | inactive | 
59 | COC(=O)c1cc(-c2cccs2)nc2ccccc12 | inactive | 
60 | COCCCNC(=O)/C(C#N)=C/c1c(N2CCCCCC2)nc2ccccn2c1=O | inactive | 
61 | O=C(Nc1ccc(S(=O)(=O)N2CCOCC2)cc1)c1ccc2ncsc2c1 | inactive | 
62 | CC(=O)NC(=S)NNC(=O)c1ccc(Br)cc1 | 12.6 µM (active) | 
63 | Cc1cc(NC(=O)c2cccc(N3C(=O)CCC3=O)c2)no1 | inactive | 
64 | CC1CCN(CC(O)COc2ccc(C(=O)c3ccccc3)cc2)CC1 (stereo unspecified) | inactive | 
65 | COc1ccc(NC(=O)Nc2cccc3cccnc23)cc1 | inactive | 
66 | COc1ccc2c(-c3ccccc3)cc(SCC(=O)N(C)C3CCS(=O)(=O)C3)nc2c1 (stereo unspecified) | 10 µM (active) | 
67 | CCN1CN(Cc2ccccc2)CNC1=S | 12.6 µM (active) | 
68 | CC(C)(C)n1nnnc1C(c1ccc(Cl)cc1)N1CCSCC1 (stereo unspecified) | inactive | 
69 | COc1ccccc1N1CCN(C(=O)c2cc(=O)c3cc(C)ccc3o2)CC1 | inactive | 
70 | Cc1ccc(C(=O)NC(=S)NCc2cccnc2)cc1 | inactive | 
71 | Cc1cc(S(=O)(=O)Nc2ccc(C(=O)NCC(c3ccco3)N3CCCC3)cc2)ccc1F (stereo unspecified) | inactive | 
72 | Cc1ccccc1-n1c(C)cc(/C=N/NC(=O)c2ccc(CN3CCOCC3)cc2)c1C | 10 µM (active) | 

Row | SMILES | Potency | activity change, negative = inhibition
73 | c1ccc2sc(NN=C3CCCC3)nc2c1 | 7.94 µM (active) | 
74 | O=C(Nc1nnc(-c2ccccc2)o1)c1cc(-c2cccs2)nc2ccccc12 | 4.47 µM (active) | 
75 | Cc1ccc([N+](=O)[O-])cc1S(=O)(=O)N1CCCN(C)CC1 | inactive | 
76 | Cc1ccc(C)c(NC(=O)c2cc(-c3cc(C)cc(C)c3O)n[nH]2)c1 | inactive | 
77 | Cc1ccc(Cl)cc1NC(=O)c1ccccn1 | inactive | 
78 | COCCNC(=S)N(Cc1cccnc1)Cc1ccc(OC)c(OC)c1 | inactive | 
79 | CCOc1ccc(NC(=O)CSc2nncn2C)cc1 | inactive | 
80 | O=C(NNS(=O)(=O)c1ccc([N+](=O)[O-])cc1)C1CCCCC1 | inactive | 
81 | CCOC(=O)c1c(-c2ccc(-c3ccccc3)cc2)csc1NC(=O)CCC(=O)O | inactive | 
82 | O=C(Nc1cccc2cccnc12)c1cccc(Cl)c1 | inactive | 
83 | CC(C)Oc1ccc(CCc2n[nH]c(=S)n2Cc2ccccc2)cc1 | 3.16 µM (active) | 
84 | CCc1ccccc1N1CN(Cc2ccco2)CNC1=S | 4.47 µM (active) | 
85 | COc1ccc(CNC(=O)CN(c2ccc(OC)c(Cl)c2)S(=O)(=O)c2ccc(C)cc2)cc1 | inactive | 
86 | CC(C)(C)n1nnnc1C(c1ccc2ncccc2c1)N1CCSCC1 (stereo unspecified) | 10 µM (active) | 
87 | COc1ccc(CNC(=O)C(c2ccc(O)cc2)N(Cc2ccco2)C(=O)c2snc(C(N)=O)c2N)cc1 (stereo unspecified) | inactive | 
88 | COc1ccc2nc(Nc3nc4ccc(NC(C)=O)cc4s3)sc2c1 | 2.82 µM (active) | 
89 | Cc1ccc(-n2nc3c(=O)n(C(C)C(=O)NCc4ccc5c(c4)OCO5)nc(C)c3c2C)cc1 (stereo unspecified) | inactive | 
90 | Cc1cc(C)cc(NC(=S)NCCCN2CCOCC2)c1 | inactive | 
91 | CCOC(=O)CNC(=O)CSc1nnc(-c2cccc(OC)c2)n1CC | inactive | 
92 | O=C(c1ccco1)N(Cc1nc2ccccc2c(=O)[nH]1)C1CCCC1 | 1.58 µM (active) | 
93 | Cc1ccc(-c2ccnc3[nH]n(-c4ccccc4)c(=O)c23)cc1 | inactive | 
94 | COCC1CCN(C(=O)c2ccc3oc(Cc4ccccc4)nc3c2)C1 (stereo unspecified) | inactive | 
95 | O=C(NCc1ccccc1)C(c1ccccc1)N(C(=O)c1csnn1)c1ccc(F)cc1 (stereo unspecified) | inactive | 
96 | CCOc1ccc(NC(=S)N2CCC(N(C)CC3CCCO3)CC2)cc1 (stereo unspecified) | inactive | 

Row | SMILES | Potency | activity change, negative = inhibition
97 | COc1ccc(C(=O)CC(=O)c2ccc(C)cc2)c(O)c1 | 10 µM (active) | 
98 | C=C(C)CNC(=S)N/N=C/c1ccccc1OCC(=O)O | 10 µM (active) | 
99 | Cc1nc(Nc2ccccc2F)c2nnn(Cc3ccccc3Cl)c2n1 | inactive | 
100 | Cc1ccc(NS(=O)(=O)c2c(C)[nH]c(C)c2C(=O)N2CCCCC2)c(C)c1 | inactive | 
101 | Cc1c(C)c2ccc(OCC(=O)N3CCC(C(=O)O)CC3)c(C)c2oc1=O | inactive | 
102 | C=CCn1c(SCc2ccccc2)nc2c1c(=O)[nH]c(=O)n2C | inactive | 
103 | O=C(Cc1ccccc1)N1CCN(S(=O)(=O)c2ccc([N+](=O)[O-])cc2)CC1 | inactive | 
104 | CCS(=O)(=O)N1CCC(N2CCN(c3ccccc3)CC2)CC1 | inactive | 
105 | CCOC(=O)[C@@H]1[C@H]2COc3cc(OC)ccc3[C@H]2N2C(=O)N(c3ccc(F)cc3)C(=O)[C@]12C | inactive | 
106 | CC1CN(S(=O)(=O)c2cccc(C(F)(F)F)c2)CN1C(=O)N1CCOCC1 (stereo unspecified) | inactive | 
107 | CCc1ccc(N2CC(C(=O)Nc3ccc(S(=O)(=O)Nc4nccs4)cc3)CC2=O)cc1 (stereo unspecified) | inactive | 
108 | O=C(C1CC1)N1N=C(c2ccc(Br)cc2)CC1(O)C(F)(F)F (stereo unspecified) | inactive | 
109 | COc1ccc(-n2c(-c3ccc(OC)c(OC)c3)n[nH]c2=S)cc1 | 11.2 µM (active) | 
110 | COc1cccc(NC(=O)CN2CCN(CC(=O)Nc3ccccc3Cl)CC2)c1 | inactive | 
111 | Cc1cccc(-c2nc3ccccc3c(=O)n2NC(=O)Cc2ccc(Cl)cc2)c1 | inactive | 
112 | CC(C)C(C)NC(=O)COc1nc2ccccc2nc1N(C)C1CCCCC1 (stereo unspecified) | inactive | 
113 | CC(C)CNC(=S)NC(=O)c1ccc(Cl)cc1 | 3.98 µM (active) | 
114 | COc1ccc2[nH]c(=O)c(CN(Cc3cccnc3)S(=O)(=O)c3ccccc3F)cc2c1 | inactive | 
115 | Oc1ccc(Br)cc1/C=N/Nc1ccccn1 | 5.62 µM (active) | 
116 | CC(=O)c1ccc2c(c1)OCCOCCOc1ccc(C(C)=O)cc1OCCOCCO2 | inactive | 
